Test results from PubChem BioAssay.
Activity calls are given as the source filed them.

What was measured:
[1] = optical density shifts of acrAB sulA E. coli – strain DRC41, OD650, 48 h, E. coli filamentation inducer project, primary screen (AID 1152); details: higher = more signal, called active from +8 up or from −8 down;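 note: E. coli MC1000 strain DRC41 lacking acrAB efflux pump and sulA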
[2] = probe aLefty1 binding on compound microarray – biochemical, small-molecule microarray, 635/667 nm fluorescence, primary screen (AID 1153); details: higher = more signal;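 note: score merges spot fluorescence with signal-to-noise ratio from the scanned slide images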
[3] = plasmodial surface anion channel blockers, osmotic lysis – cell-based, P. falciparum Indochina, OD700, 1 h, primary screen (AID 1154); details: P. falciparum Indochina infected RBC osmotic lysis, higher = more signal, called active from +8 up or from −8 down
[4] = plasmodial surface anion channel blockers, osmotic lysis – cell-based, P. falciparum Indochina, OD700, 2 h, primary screen (AID 1155);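 note: lysis reports solute entry through the parasite surface anion channel PSAC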; details: P. falciparum Indochina infected erythrocytes, higher = more signal, called active from +8 up or from −8 down
[5] = changes in parasitized red cell lysis, either direction – P. falciparum Indochina, OD700, 3 h, PSAC antagonist project, primary screen (AID 1156); details: P. falciparum-infected erythrocytes, osmotic lysis, higher = more signal, called active from +8 up or from −8 down
[6] = plasmodial surface anion channel blockers, osmotic lysis – cell-based, P. falciparum Indochina, OD700, 18 h, primary screen (AID 1157); details: P. falciparum Indochina infected erythrocytes, osmotic lysis OD700, 18 h; higher = more signal, called active from +8 up or from −8 down
[7] = S6 kinase pathway phospho-S6 level changes – cell-based, A549, cytoblot, luminescence, serum-stimulated, primary screen (AID 1158); details: 5 h, higher = more signal;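 note: serum-stimulated A549 lung adenocarcinoma cells; signal is phosphorylated S6 detected by cytoblot immunostaining with HRP secondary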
[8] = target: NADPH oxidase 2 (Homo sapiens) (UniProt P04839); assay: compounds shifting NOX2 Amplex Red fluorescence – cell-based, HEK293-NOX2, PMA-stimulated, NOX inhibitor project, primary screen (AID 1159); details: 45 min, higher = more signal, called active from +8 up or from −8 down; note: test concentration not given here
[9] = target: NADPH oxidase 4 (Homo sapiens) (UniProt Q9NPH5); assay: compounds shifting NOX4 Amplex Red fluorescence – cell-based, HEK293-NOX4, tetracycline-induced, NOX inhibitor project, primary screen (AID 1160); details: HEK293-NOX4, Amplex Red H2O2 fluorescence, 45 min; higher = more signal, called active from +8 up or from −8 down
[10] = target: NADPH oxidase 5 (Homo sapiens) (UniProt Q96PH1); assay: compounds shifting NOX5 Amplex Red fluorescence – cell-based, HEK293-NOX5, NOX inhibitor project, primary screen (AID 1161); details: HEK293-NOX5, ionomycin, 45 min, higher = more signal
[11] = compound effects on lung adenocarcinoma cell viability – A549, calcein-AM fluorescence, 48 h, basal, profiling panel (AID 1162); details: higher = more signal; note: test concentration not given here
[12] = compound effects on differentiated 3T3-L1 adipocyte viability – cell-based, 3T3-L1 adipocytes, calcein-AM fluorescence, 48 h, basal, profiling panel (AID 1163); details: 3T3-L1 adipocytes viability, higher = more signal; note: test concentration not given here
[13] = compound effects on hepatocellular carcinoma cell viability – HepG2, calcein-AM fluorescence, 48 h, basal, profiling panel (AID 1164); details: higher = more signal; note: test concentration not given here
[14] = compound effects on multiple myeloma cell viability – MM1S, calcein-AM fluorescence, 48 h, basal, profiling panel (AID 1165); details: higher = more signal;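 note: viability of MM1S multiple myeloma cells under basal unstimulated conditions; test concentration not given here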
[15] = calcein-AM signal in unstimulated myeloma cells – cell-based, calcein-AM fluorescence, 48 h, PK04 Diversity Set, profiling panel (AID 1166); details: RPMI8226 myeloma viability, higher = more signal;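 note: cells grown under basal conditions without added stimulus; test concentration not given here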
[16] = JC-1 mitochondrial signal, unstimulated HepG2 cells – cell-based, JC-1 fluorescence, 24 h, 100 nL compound, profiling panel (AID 1167); details: HepG2 mitochondrial potential, higher = more signal; note: test concentration not given here
[17] = JC-1 mitochondrial signal, unstimulated adipocytes – cell-based, JC-1 fluorescence, 3T3-L1 adipocytes, 24 h, 100 nL compound, profiling panel (AID 1168); details: JC-1 mitochondrial fluorescence, higher = more signal, called active from +8 up or from −8 down; note: test concentration not given here
[18] = JC-1 mitochondrial signal, unstimulated myeloma cells – cell-based, JC-1 fluorescence, RPMI8226, 24 h, 100 nL compound, profiling panel (AID 1169); details: JC-1 mitochondrial potential fluorescence, higher = more signal; note: test concentration not given here
[19] = JC-1 mitochondrial signal, unstimulated MM1S myeloma – cell-based, JC-1 fluorescence, 24 h, 100 nL compound, profiling panel (AID 1170); details: MM1S mitochondrial potential, higher = more signal; note: test concentration not given here
[20] = resazurin metabolic signal in A549 cells – cell-based, resazurin fluorescence, 24 h, PK04 Diversity Set, profiling panel (AID 1171); details: A549 viability, higher = more signal, called active from +8 up or from −8 down; note: test concentration not given here

NADPH oxidase 4 (Homo sapiens), sequence (Q9NPH5 whole entry, looked up): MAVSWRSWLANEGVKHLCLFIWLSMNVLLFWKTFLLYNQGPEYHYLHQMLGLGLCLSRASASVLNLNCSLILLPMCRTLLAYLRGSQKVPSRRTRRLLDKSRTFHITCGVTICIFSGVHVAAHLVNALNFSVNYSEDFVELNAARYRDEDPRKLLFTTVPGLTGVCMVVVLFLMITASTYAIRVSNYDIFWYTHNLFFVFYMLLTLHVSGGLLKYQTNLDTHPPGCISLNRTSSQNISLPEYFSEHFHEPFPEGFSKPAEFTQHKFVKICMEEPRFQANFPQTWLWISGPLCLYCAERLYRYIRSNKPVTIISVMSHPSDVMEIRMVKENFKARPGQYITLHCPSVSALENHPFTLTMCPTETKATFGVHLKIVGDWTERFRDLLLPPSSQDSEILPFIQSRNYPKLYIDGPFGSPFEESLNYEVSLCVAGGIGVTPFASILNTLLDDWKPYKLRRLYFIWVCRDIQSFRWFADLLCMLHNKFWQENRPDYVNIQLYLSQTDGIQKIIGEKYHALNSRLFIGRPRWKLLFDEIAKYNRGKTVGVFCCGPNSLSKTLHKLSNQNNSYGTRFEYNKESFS
NADPH oxidase 5 (Homo sapiens), sequence (Q96PH1 whole entry, looked up): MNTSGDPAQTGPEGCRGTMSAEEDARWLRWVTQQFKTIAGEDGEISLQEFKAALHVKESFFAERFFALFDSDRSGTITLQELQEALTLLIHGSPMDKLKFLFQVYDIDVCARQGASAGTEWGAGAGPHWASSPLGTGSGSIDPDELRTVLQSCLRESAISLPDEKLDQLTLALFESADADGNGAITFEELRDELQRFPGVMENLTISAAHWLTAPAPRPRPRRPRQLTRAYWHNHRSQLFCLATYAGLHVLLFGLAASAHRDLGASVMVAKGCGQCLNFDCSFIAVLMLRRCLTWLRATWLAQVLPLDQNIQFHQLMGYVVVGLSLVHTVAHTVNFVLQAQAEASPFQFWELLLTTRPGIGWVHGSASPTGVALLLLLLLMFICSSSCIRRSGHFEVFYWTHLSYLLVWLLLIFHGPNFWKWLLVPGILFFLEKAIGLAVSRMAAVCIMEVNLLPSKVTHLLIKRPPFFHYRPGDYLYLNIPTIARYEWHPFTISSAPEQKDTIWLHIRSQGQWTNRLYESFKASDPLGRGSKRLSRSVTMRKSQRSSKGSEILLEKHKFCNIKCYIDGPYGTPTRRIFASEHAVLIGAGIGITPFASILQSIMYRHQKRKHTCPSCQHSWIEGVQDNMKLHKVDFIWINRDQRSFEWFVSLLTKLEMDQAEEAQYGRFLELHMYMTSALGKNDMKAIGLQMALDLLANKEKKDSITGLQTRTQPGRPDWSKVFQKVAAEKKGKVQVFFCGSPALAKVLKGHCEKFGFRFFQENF
NADPH oxidase 2 (Homo sapiens), sequence (P04839 whole entry, looked up): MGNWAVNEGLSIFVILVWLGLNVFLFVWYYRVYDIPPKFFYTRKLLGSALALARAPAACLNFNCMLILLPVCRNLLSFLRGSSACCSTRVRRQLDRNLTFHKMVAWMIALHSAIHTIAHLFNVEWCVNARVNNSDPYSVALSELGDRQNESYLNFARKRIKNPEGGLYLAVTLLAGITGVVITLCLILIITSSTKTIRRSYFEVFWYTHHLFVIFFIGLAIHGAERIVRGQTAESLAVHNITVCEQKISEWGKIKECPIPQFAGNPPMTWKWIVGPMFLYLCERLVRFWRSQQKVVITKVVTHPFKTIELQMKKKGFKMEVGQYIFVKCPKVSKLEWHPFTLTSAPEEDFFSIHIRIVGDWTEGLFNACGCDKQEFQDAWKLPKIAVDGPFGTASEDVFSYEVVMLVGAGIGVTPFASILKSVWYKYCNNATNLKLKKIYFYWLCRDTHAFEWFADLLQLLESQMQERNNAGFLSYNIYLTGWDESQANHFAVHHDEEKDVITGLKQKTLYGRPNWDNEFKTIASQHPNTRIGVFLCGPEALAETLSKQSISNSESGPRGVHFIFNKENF

SMILES	z-score [1]	composite z-score [2]	z-score [3]	z-score [4]	z-score [5]	z-score [6]	z-score [7]	z-score [8]	z-score [9]	z-score [10]	z-score [11]	z-score [12]	z-score [13]	z-score [14]	z-score [15]	z-score [16]	z-score [17]	z-score [18]	z-score [19]	z-score [20]
COC(=O)[C@@]1(Cc2ccccc2)[C@H]2c3cc(C(=O)N4CCCC4)n(CCSCCO)c3C[C@H]2CN1C(=O)c1ccccc1	-1.88 (inactive)	0.597	1.5 (inactive)	0.636 (inactive)	0.57 (inactive)	0.691 (inactive)	-0.653	0.957 (inactive)	-0.446 (inactive)	-0.987	-0.52	0.629	0.422	-0.451	-0.874	0.59	-1.19 (inactive)	0.26	0.0172	-0.845 (inactive)
C[C@]1(C(=O)NCC(F)(F)F)c2ccccc2C(=O)N(Cc2ccccc2)[C@H]1c1ccc(CO)cc1	0.588 (inactive)	0.382	2.28 (inactive)	0.0336 (inactive)	-0.201 (inactive)	-0.162 (inactive)	-0.617	-0.0434 (inactive)	0.431 (inactive)	0.17	-0.431	-0.2	0.57	-0.503	0.514	1.97	0.113 (inactive)	0.824	-1.07	0.0906 (inactive)
COc1cc(NN2C(C(O)C3CCCCC3)C=CC3C(=O)N(C)C(=O)C32)cc(OC)c1OC (stereo not given)	-1.27 (inactive)	0.949	0.713 (inactive)	0.608 (inactive)	0.917 (inactive)	1.34 (inactive)	-0.723	-0.904 (inactive)	-2.73 (inactive)	-1.7	-0.536	-0.0026	-0.848	-0.197	0.436	-0.326	-0.657 (inactive)	0.316	0.144	-0.825 (inactive)
COCCOC(=O)N1C(=O)[C@@]2(c3cc(C#Cc4ccc(OC)cc4)ccc31)[C@H](C(=O)NC[C@H](O)c1ccccc1)[C@H]1C(=O)O[C@H](c3ccccc3)[C@H](c3ccccc3)N1[C@@H]2c1ccc(OCCO)cc1	1.34 (inactive)	0.179	5.02 (inactive)	1.45 (inactive)	-0.191 (inactive)	0.312 (inactive)	2	-0.756 (inactive)	-2.17 (inactive)	-2.61	-0.953	0.55	-1.1	-0.915	-1.47	-1.97	2.35 (inactive)	-0.66	-1.78	1.32 (inactive)
COCCCNC(=O)[C@@]1(c2ccc([N+](=O)[O-])cc2)CC(=O)N(CC23CC4CC(CC(C4)C2)C3)[C@@H]1c1ccc(CO)cc1I	-0.355 (inactive)	0.082	24 (active)	8.65 (active)	2.5 (inactive)	2.31 (inactive)	-0.0623	2.08 (inactive)	-1.02 (inactive)	-0.233	-1.28	-0.64	-2.75	-3.75	-4.35	2.16	-1.23 (inactive)	-1.02	-1.81	-2.76 (inactive)
Cc1ccc(S[C@]2(C(=O)NCC(C)C)CC(=O)N(C3Cc4ccccc4C3)[C@@H]2c2ccc(CO)cc2I)cc1	-0.715 (inactive)	-0.192	2.92 (inactive)	0.768 (inactive)	0.708 (inactive)	0.475 (inactive)	-0.447	1.25 (inactive)	0.0492 (inactive)	1.47	0.168	-0.492	-0.455	-2.37	-2.6	-0.534	-0.233 (inactive)	-0.107	-1.76	-0.105 (inactive)
COC(=O)C1=CC(CCCO)=CC(c2ccc(CN3CCCC3)cc2)N(Cc2cc3c(cc2Br)OCO3)C=C1C(=O)OC (stereo not given)	0.235 (inactive)	0.744	0.903 (inactive)	0.408 (inactive)	1.23 (inactive)	0.082 (inactive)	0.158	1.64 (inactive)	-0.638 (inactive)	0.399	-0.392	0.151	0.0308	0.0875	0.046	0.516	-0.251 (inactive)	0.144	-0.0408	0.652 (inactive)
COCC(=C=CC[C@H](O)c1cccc(OCCO)c1)C[C@H](O)COCc1ccccc1	-0.0371 (inactive)	0.213	9.2 (active)	1.07 (inactive)	0.307 (inactive)	0.404 (inactive)	-0.234	-0.436 (inactive)	-0.797 (inactive)	-1.39	0.276	-0.48	0.0978	0.103	-0.557	-0.487	-0.3 (inactive)	0.191	-0.701	-0.359 (inactive)
COCCOC(=O)N1C(=O)[C@@]2(c3ccccc31)[C@H](c1ccc(OCCO)cc1)N1[C@H](c3ccccc3)[C@H](c3ccccc3)OC(=O)[C@H]1[C@@H]2C(=O)N1CCCCCCC1	-0.906 (inactive)	2.77	22.8 (active)	7.62 (inactive)	0.586 (inactive)	1.64 (inactive)	-0.0785	0.918 (inactive)	0.901 (inactive)	1.33	0.246	0.0203	0.0373	-2.74	-0.846	-0.0288	-3.41 (inactive)	-0.345	-0.899	0.0556 (inactive)
COCCOC(=O)N1C(=O)[C@@]2(c3cc(C#CCNC(N)=O)ccc31)[C@H](c1ccc(OCCO)cc1)N1[C@H](c3ccccc3)[C@H](c3ccccc3)OC(=O)[C@H]1[C@@H]2C(N)=O	0.336 (inactive)	-0.346	4.37 (inactive)	1.02 (inactive)	-0.383 (inactive)	0.0173 (inactive)	-0.412	1.84 (inactive)	1.34 (inactive)	0.646	0.586	-0.0118	0.334	-1.24	-0.668	-1.7	0.407 (inactive)	-0.185	-0.604	0.266 (inactive)
Cc1ccccc1C(O)C1C=CC2C(=O)N(c3ccccc3)C(=O)C2N1Nc1ccc([N+](=O)[O-])cc1 (stereo not given)	-0.467 (inactive)	0.186	26.5 (active)	11.2 (active)	2.6 (inactive)	1.52 (inactive)	-0.483	-1.29 (inactive)	-3.58 (inactive)	-1.83	-1.06	-0.127	-1.2	-0.127	-0.566	-1.04	-1.1 (inactive)	-0.247	0.585	0.306 (inactive)
CN1C(=O)C2C=CC(C(O)c3cc(C(F)(F)F)cc(C(F)(F)F)c3)N(NC(=O)OC(C)(C)C)C2C1=O (stereo not given)	-1.13 (inactive)	0.363	-0.0698 (inactive)	0.118 (inactive)	-0.548 (inactive)	1.2 (inactive)	-0.636	-0.694 (inactive)	-1.47 (inactive)	1.5	-1.29	-0.122	-0.938	0.319	-1.06	-1.28	1.03 (inactive)	0.191	0.546	1.14 (inactive)
NCCCCCNC(=O)[C@@H]1C[C@@H]2C(=O)N3CCC[C@H]3C(=O)N2[C@@H]1c1ccc(O)cc1	0.524 (inactive)	1.08	1.9 (inactive)	0.106 (inactive)	-0.696 (inactive)	0.277 (inactive)	-0.596	0.105 (inactive)	-1.53 (inactive)	0.0464	0.389	0.485	0.2	-0.42	0.209	-0.0437	-0.645 (inactive)	-0.175	0.73	-0.234 (inactive)
C=C(COC)/C(=C/C[C@H](OC(C)=O)c1cccc(OCCO)c1)c1cnc2ccccc2c1	-0.339 (inactive)	0.0999	15.2 (active)	2.65 (inactive)	1.41 (inactive)	0.872 (inactive)	-0.512	0.373 (inactive)	0.228 (inactive)	-0.167	0.858	1.01	0.455	-2.78	-0.114	0.713	-0.437 (inactive)	0.23	-0.0946	0.127 (inactive)
CN(C)CCCCNC(=O)[C@H]1C[C@H]2C(=O)N[C@@H](CCCC[N+](C)(C)C)C(=O)N2[C@H]1c1ccc(O)cc1	1.67 (inactive)	-0.2	1.32 (inactive)	-0.539 (inactive)	-0.27 (inactive)	-1.63 (inactive)	0.0054	0.622 (inactive)	0.319 (inactive)	1.31	-0.0568	0.29	-0.172	-0.178	0.733	-0.445	-0.763 (inactive)	-0.101	-0.203	0.625 (inactive)
COC(=O)C(CC#Cc1ccc2c(c1)[C@]1(C(=O)N2)[C@H](c2ccc(O)cc2)N2[C@H](c3ccccc3)[C@H](c3ccccc3)OC(=O)[C@H]2[C@@H]1C(=O)N1CCCCCCC1)C(=O)OC	1.11 (inactive)	1.69	0.53 (inactive)	-1.11 (inactive)	-0.677 (inactive)	-2.43 (inactive)	3.01	0.953 (inactive)	0.181 (inactive)	1.63	1.58	0.581	1.98	0.362	-2.56	0.945	-0.174 (inactive)	-0.799	-0.158	-0.636 (inactive)
CC(CO)N1C(=O)[C@@H]2[C@H]3C(=O)OCC=C[C@H]3OC23C=CCN(c2ccc(Cl)cc2)C(=O)[C@@H]13 (stereo not given in full)	0.458 (inactive)	-0.283	-0.499 (inactive)	-0.219 (inactive)	0.639 (inactive)	0.0119 (inactive)	-0.172	0.8 (inactive)	0.28 (inactive)	1.34	0.0473	0.311	0.336	0.829	-0.485	-0.321	-0.574 (inactive)	-0.818	0.0977	0.957 (inactive)
COc1cc(C(O)C2C=CC3C(=O)N(Cc4ccccc4)C(=O)C3N2n2cnnc2)cc(OC)c1OC (stereo not given)	1.31 (inactive)	0.431	1.15 (inactive)	-0.129 (inactive)	-0.666 (inactive)	-1.04 (inactive)	0.866	1.24 (inactive)	-0.564 (inactive)	-0.665	1.39	-0.356	1.67	0.599	1.46	0.576	0.328 (inactive)	0.251	0.588	-0.538 (inactive)
